This is part of a sample that, as a whole, favours compounds with a hit. Of some 83,000 tested, about 20% had one in any assay.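 Treatment: one concentration, 48 hours, 96-well format. Scoring: percent growth, with anything below 10 considered active.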 Values without a mark were called inactive. The source made the active and inactive calls.
Tested on: LOX IMVI melanoma
Assay: NCI-60 one-dose screen, 48 h (100 = growth as untreated, 0 = no growth, -100 = all killed)
Conditions: 10 µM unless noted
Procedure: Growth inhibition of the LOX IMVI human tumor cell line is measured as a screen for anti-cancer activity. Cells are grown in 96 well plates and exposed to the test compound for 48 hours. Compounds are tested at a single concentration, which is 10^-5 M for most compounds. The reported endpoint is percent growth (GI% or GIPRCNT), where numbers from 0 - 100% represent growth inhibition, and numbers from -100% - 0 represent cell death. For example, a value of 40 represents 60% growth inhibition. A value of 0 means no net growth occurred over the course of the experiment. A value of -40 indicates 40% of cells at the beginning of the experiment died by the end of the experiment. A value of -100 means all cells are dead at the end of the experiment.
NCI-60 Human Tumor Cell Lines Screen was performed using the standard one-dose NCI protocol, which is described in more detail at https://dtp.cancer.gov/discovery_development/nci-60/default.htm.
Compounds with GIPRCNT values below 10 were considered active. Activity score was based on GIPRCNT using the following formula: […]
Score is 0 for GIPRCNT values of 100 or above, 50 for GIPRCNT values of 0, and 100 for GIPRCNT values of -100.

| SMILES | growth |
| --- | --- |
| O=C1C2C(C(=O)[N]1[Hg][c]1ccccc1)C1(Cl)C(Cl)=C(Cl)C2(Cl)C1(Cl)Cl (stereo not given) | -82.8% (active) |
| O=[N+]([O-])c1ccc(OP(=O)(CCl)N(CCCl)CCCl)cc1 (stereo not given) | 98.4% |
| COc1cc(C=Nc2cc(Cl)cc(Cl)c2)ccc1N(CCCl)CCCl | 78.7% |
| CC[C@H](NC(=O)[C@H]1CCCCN1C)C(=O)N(C)[C@H](C[C@@H](OC(C)=O)c1nc(C(=O)N[C@@H](Cc2ccccc2)C[C@H](C)C(=O)O)cs1)C(C)C | 13.2% |
| Clc1ccc(CO/N=C(\Cn2ccnc2)c2ccc(Cl)cc2Cl)c(Cl)c1 | -47.4% (active) |
| C1CCC([PH+](C2CCCCC2)C2CCCCC2[PH+](C2CCCCC2)C2CCCCC2)CC1.[Au].[CH-]1CCCCC1CC1CCCC[N-]1 (stereo not given) | -97.2% (active) |
| CCC1(C(C)C)C(=O)NC(=S)NC1=O | 102% |
| CCN(CC)c1ccc2c(c1)OC(N)=C(C#N)C2c1cc(OC)c2c(c1)OCO2 (stereo not given) | 23.2% |
| CC(C)=CCc1c(O)c(C(=O)CC(C)C)c(O)c2c(-c3ccccc3)cc(=O)oc12 | 68.2% |
| CCCC[C@H](NC(=O)[C@H]1CCCN1C)C(=O)N(C)[C@H](C[C@@H](OC(C)=O)c1nc(C(=O)N[C@@H](Cc2ccccc2)C[C@H](C)C(=O)OCC)cs1)C(C)C | 20.8% |
| C[C@]12CC[C@H]3[C@@H](C[C@@H]4SC(Nc5ccccc5)=N[C@@]45CC(O)CC[C@]35C)[C@@H]1CCC2O (stereo not given in full) | -81.5% (active) |
| COC(=O)[C@@H](C)C[C@H](Cc1ccccc1)NC(=O)c1nc([C@@H](C[C@H](C(C)C)N(C)C(=O)[C@@H](NC(=O)[C@H]2CCCCN2C)C(C)C)OC(C)=O)sc1C(C)C | 9.2% (active) |
| CC[C@]12C=CCN3CC[C@@]4(c5ccc(OC)cc5N(C)[C@H]4[C@@](O)(C(=O)OC)[C@@H]1OC(=O)CCCC[P+](c1ccccc1)(c1ccccc1)c1ccccc1)[C@@H]32 | 18.5% |
| O=C(CC1(O)C(=O)N(Cc2ccccc2)c2ccccc21)c1ccc(C(=O)NCC2CCC3(CC2)OOC2(CCCCC2)OO3)cc1 (stereo not given) | -84.1% (active) |
| COc1ccc(C(=O)c2sc3nc4c(cc3c2N)N2CCC4CC2)cc1OC | 85.4% |
| COc1ccc(N(CC(=O)NCCC[Te]c2ccccc2)C(=O)CNC(=O)OC(C)(C)C)cc1 | 17.6% |
| COc1ccc2c(c1)c(-c1nc(-c3cn(C)c4ncccc34)cs1)cn2CCCCN1CCCCC1 | -78% (active) |
| OCc1ccc2c(c1)OCO2 | 95.3% |
| CC[C@]12C=CCN3CC[C@]4(C(=C(C(=O)OC)C1)Nc1cc(OC)c(OC(C)=O)cc14)[C@@H]32 | -24% (active) |
| O=[N+]([O-])c1ccc([Se]C2CCCCC2Cl)c([N+](=O)[O-])c1 (stereo not given) | -55.2% (active) |

| SMILES | growth |
| --- | --- |
| COC(=O)CC12CC(NC(=O)c3csc([C@@H](C[C@H](C(C)C)N(C)C(=O)[C@@H](NC(=O)[C@H]4CCCCN4C)C(C)C)OC(C)=O)n3)(C1)C2 | 23.3% |
| Cc1cc(N(CCCl)CCCl)ccc1C=Nc1ccc(-c2csc(Cc3ccccc3)n2)cc1 | 63.2% |
| Clc1ccc2nnnn2n1 | 16.3% |
| COC(=O)N[C@H]1CCc2c(Br)c(OC)c(OC)c(OC)c2-c2ccc(SC)c(=O)cc21 | 12.1% |
| CC(C)OC(=O)[C@H](C)NP(=O)(Oc1ccccc1)C1CCCN(O)C1=O (stereo not given in full) | 85.3% |
| C[C@@H]1C[C@@]2(C)[C@@H](CC[C@@H]3[C@@H]2CC[C@]2(C)C(=O)CC[C@@H]32)CC1=O | 98.5% |
| Cc1cc(C)c(CBr)c(C)c1 | 101% |
| N#CC1(c2ccccc2)CCN(Cc2ccccc2)CC1 | 102% |
| CCOC(=O)[C@@H](C)C[C@H](Cc1ccccc1)NC(=O)c1csc([C@@H](C[C@H](C(C)C)N(C)C(=O)CNC(=O)[C@H]2CCCCN2C)OC(C)=O)n1 | 34.3% |
| C=C1[C@@H](C)[C@H]2[C@H](Cc3ccccc3)NC(=O)[C@]23[C@@H](O)/C=C/[C@@](C)(O)C(=O)[C@@H](C)C/C=C/[C@H]3[C@@H]1O | 27.1% |
| CNC(=O)Oc1ccc2c(c1)OCO2 | 103% |
| C=C1C[C@](OC)([C@H](O)C(=O)N[C@@H](OC)[C@@H]2C[C@@H](O)C(C)(C)[C@@H](C[C@@H](COC)OC)O2)O[C@H](C)[C@@H]1C | -81.8% (active) |
| CCC(=O)Nc1ccc(Cl)c(Cl)c1 | 98.3% |
| CC[C@H](C)[C@H](NC(=O)[C@H]1CCCCN1C)C(=O)N(C)[C@H](C[C@@H](OC(C)=O)c1nc(C(=O)N[C@@H](Cc2ccccc2)C[C@H](C)C(=O)OC)cs1)C(C)C | 8.61% (active) |
| COc1ccc2c(c1)c(-c1nc(-c3cn(C)c4ncccc34)cs1)cn2CCN1CCOCC1 | 32.5% |
| COC(=O)[C@@H](C)C[C@H](Cc1ccccc1)NC(=O)c1nc([C@@H](C[C@H](C(C)C)N(C)C(=O)[C@@H](NC(=O)[C@H]2CC(=O)CCN2C)C(C)C)OC(C)=O)sc1C(C)C | 14.7% |
| CN1C(=O)C23CC4(C56CC78SSC(CO)(C(=O)N7C5Nc5ccccc56)N(C)C8=O)c5ccccc5NC4N2C(=O)C1(CO)SS3 (stereo not given) | -93.6% (active) |
| CC(=O)O[C@H]1CC[C@@]2(C)C(=CC[C@H]3[C@@H]4C[C@@H](N5CC5)[C@H](C(C)=O)[C@@]4(C)CC[C@@H]32)C1 | 87.6% |
| COc1ccc(/C=C\c2cc(OC)c(OC)c(OC)c2)cc1OCC(=O)Nc1nc2ccc(F)cc2s1 | 19.1% |
| C=CCCCN=C=S | 53.8% |

Source: PubChem BioAssay (NCI)
